Where a name gives a salt, the structure may show the parent alone.
Tests used:
Test in all cases: thermal shift delta Tm vs DMSO control; higher = stronger stabilization (binding)
Details in all cases: 12.5 µM; protein concentration 2 µM
LOC_OS01G01410-cb001 = tested on: LOC_OS01G01410-cb001
How it was run: (§1)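 Thermal shift values come from differential scanning fluorimetry on purified rice kinase domains made in E. coli, with melting temperatures obtained from Boltzmann fits. Samples of 19.5 μl held 2 μM kinase, 100 mM potassium phosphate pH 7.5, 150 mM NaCl, 10% glycerol, 5 × SYPRO Orange and compound in DMSO, and were heated from 25°C to 95°C at 0.05°C/s. Each shift is a triplicate mean relative to the DMSO-only protein sample.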

LOC_OS01G02750-cb003 = tested on: LOC_OS01G02750-cb003
How it was run: as §1

LOC_OS01G10900-cb004 = tested on: LOC_OS01G10900-cb004
How it was run: as §1

LOC_OS01G13800-cb001 = tested on: LOC_OS01G13800-cb001
How it was run: as §1

LOC_OS01G14860-cb001 = tested on: LOC_OS01G14860-cb001
How it was run: as §1

LOC_OS01G21960-cb002 = tested on: LOC_OS01G21960-cb002
How it was run: as §1

LOC_OS01G39600-cb002 = tested on: LOC_OS01G39600-cb002
How it was run: as §1

LOC_OS01G48390-cb002 = tested on: LOC_OS01G48390-cb002
How it was run: as §1

LOC_OS01G51400-cb002 = tested on: LOC_OS01G51400-cb002
How it was run: as §1

LOC_OS01G52050-cb004 = tested on: T1, LOC_OS01G52050-cb004
T1 sequence (whole entry): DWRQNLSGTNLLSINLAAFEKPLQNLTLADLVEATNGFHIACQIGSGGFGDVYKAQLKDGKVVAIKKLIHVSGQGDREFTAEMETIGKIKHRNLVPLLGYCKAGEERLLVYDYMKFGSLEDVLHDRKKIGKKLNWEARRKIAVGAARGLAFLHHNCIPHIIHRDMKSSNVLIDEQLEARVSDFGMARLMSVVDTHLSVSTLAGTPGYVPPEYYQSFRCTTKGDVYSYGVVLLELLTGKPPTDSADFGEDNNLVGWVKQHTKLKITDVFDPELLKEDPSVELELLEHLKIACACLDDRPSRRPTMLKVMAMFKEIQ
How it was run: as §1
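Note: purified Escherichia coli-expressed rice kinase domain construct.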

Structure (SMILES) | thermal shift delta Tm (LOC_OS01G01410-cb001) [°C] | thermal shift delta Tm (LOC_OS01G02750-cb003) [°C] | thermal shift delta Tm (LOC_OS01G10900-cb004) [°C] | thermal shift delta Tm (LOC_OS01G13800-cb001) [°C] | thermal shift delta Tm (LOC_OS01G14860-cb001) [°C] | thermal shift delta Tm (LOC_OS01G21960-cb002) [°C] | thermal shift delta Tm (LOC_OS01G39600-cb002) [°C] | thermal shift delta Tm (LOC_OS01G48390-cb002) [°C] | thermal shift delta Tm (LOC_OS01G51400-cb002) [°C] | thermal shift delta Tm (LOC_OS01G52050-cb004) [°C]
COc1cc(-c2cc(-c3ccc(N4CCNCC4)cc3)cnc2C)cc(OC)c1OC | 1.74 | 0.65 | 1.13 | -0.6 | -0.12 | 0.67 | -1.03 | 0.11 | -0.26 | 0.04
COc1cc2ncnc(Nc3cccc(Cl)c3)c2cc1OC [AG-1478 (Tyrphostin AG-1478)] | 1.49 | 1.82 | 0.65 | 0.5 | 0.56 | 0.99 | 1.07 | 2.73 | 0.17 | 1.69
N#Cc1cccc(-c2c[nH]c3ncnc(N4CCOCC4)c23)c1 | 0.72 | 2.58 | 0.72 | 0.32 | 1.47 | 1 | 1.94 | 0.73 | 0.58 | 1.08
Cc1c(CN2CCN(C(=O)[C@H](C)O)CC2)sc2c(N3CCOCC3)nc(-c3cnc(N)nc3)nc12 [Apitolisib (GDC-0980, RG7422)] | 0.32 | 0.18 | 0.13 | 0.56 | 0.1 | 0.49 | 0.16 | 0.64 | 0.53 | 0.42
Cc1cn(-c2cc(NC(=O)c3ccc(C)c(Nc4nccc(-c5cnccn5)n4)c3)cc(C(F)(F)F)c2)cn1 [Radotinib] | 0.24 | 1.63 | 2.41 | 0.87 | 0.52 | 0.96 | -0.12 | 0.73 | 0.16 | 0.51
C[C@@H](N)c1ccc(C(=O)Nc2ccnc3[nH]ccc23)cc1 | 0.24 | 1.16 | 0.32 | 0.63 | 1.44 | 1.78 | 0.74 | 0.45 | 0.27 | 1.35
CN(C)C/C=C/C(=O)Nc1cc2c(Nc3ccc(F)c(Cl)c3)ncnc2cc1O[C@H]1CCOC1 [Afatinib (BIBW2992)] | 1.12 | -0.19 | 4 | 0.13 | 2.91 | -0.28 | 1.11 | 2.17 | 0.41 | 0.75
N#Cc1cnc(Nc2cc(NC[C@H]3CNCCO3)c(C(F)(F)F)cn2)cn1 | 0.36 | 2.89 | 0.47 | -0.18 | 2.93 | 0.6 | 0.93 | 2.58 | 0.75 | 5.23
CC(C)NC(=O)C1CCC(n2c(NC(=O)c3ccc(F)cc3)nc3ccc(CN4CCC(C(C)(C)O)CC4)cc32)CC1 (stereo not given) [Belizatinib (TSR-011)] | 0.68 | 3.65 | 1.75 | -0.36 | 0.58 | 1.84 | 2.02 | 2.61 | 0.56 | 4.45
Cc1cc(Nc2ncnc3ccc(NC4=NC(C)(C)CO4)cc23)ccc1Oc1ccn2ncnc2c1 [Irbinitinib (ARRY-380, ONT-380)] | 0.46 | -5.11 | 0.3 | -0.06 | -1.49 | -0.98 | -4.96 | -0.78 | -3.07 | 1.03
Cc1cc(C(=O)Nc2nc3cccc(Cl)c3n2[C@@H]2CCCCN(C(=O)/C=C/CN(C)C)C2)ccn1 [Nazartinib (EGF816, NVS-816)] | 1.02 | 1.36 | 1.4 | 0.82 | 1.27 | 1.25 | 0.83 | 0.78 | 0.04 | 0.96
C[C@@H](Oc1cc(-c2cnn(C3CCNCC3)c2)cnc1N)c1c(Cl)ccc(F)c1Cl | 2.96 | 1.71 | 1.58 | -0.59 | 0.41 | -0.27 | 0.93 | 5.62 | 0.05 | 4.57
Cc1cc(Nc2nc(N[C@@H](C)c3ccc(F)cc3)c(C#N)cc2F)n[nH]1 | 4.59 | 1.83 | 0.46 | -0.07 | 5.09 | 1.28 | 4.3 | 5.61 | 0.07 | 0.63
CC(C)(C)c1nc(-c2cccc(NS(=O)(=O)c3c(F)cccc3F)c2F)c(-c2ccnc(N)n2)s1 | 1.54 | 0.76 | 0.26 | 0.08 | 8.58 | 1.84 | -9.31 | 0.37 | 0.33 | 1.56
CC[C@H](CO)Nc1nc(NCc2ccccc2)c2ncn(C(C)C)c2n1 [Roscovitine (Seliciclib,CYC202)] | 1.5 | 0 | 0.05 | 0.22 | 0.12 | 0.12 | 0.5 | 0.22 | 0.03 | 0.24
COC(=O)Nc1ccc(-c2nc(N3CCOCC3)c3cnn(C4CCN(C(=O)OC)CC4)c3n2)cc1 | 0.48 | 0.7 | 1.9 | 0.44 | 0.21 | 0.37 | -0.17 | 0.23 | -0.05 | 0.25
O=C(Nc1ccc(OC(F)(F)F)cc1)c1sccc1NCc1ccnc2ccccc12 | 1.17 | 2.66 | 0.51 | 0.57 | 0.78 | 0.12 | 1.45 | 1 | 0.94 | 3.68
CCn1c(=O)c(-c2cc[nH]n2)cc2c(C)nc(N)nc21 | 0.43 | 1.06 | 0.44 | 0.27 | 0.44 | 0.65 | 0.24 | 0.13 | -0.16 | 0.21

Structure (SMILES) | thermal shift delta Tm (LOC_OS01G01410-cb001) [°C] | thermal shift delta Tm (LOC_OS01G02750-cb003) [°C] | thermal shift delta Tm (LOC_OS01G10900-cb004) [°C] | thermal shift delta Tm (LOC_OS01G13800-cb001) [°C] | thermal shift delta Tm (LOC_OS01G14860-cb001) [°C] | thermal shift delta Tm (LOC_OS01G21960-cb002) [°C] | thermal shift delta Tm (LOC_OS01G39600-cb002) [°C] | thermal shift delta Tm (LOC_OS01G48390-cb002) [°C] | thermal shift delta Tm (LOC_OS01G51400-cb002) [°C] | thermal shift delta Tm (LOC_OS01G52050-cb004) [°C]
Cc1cnc(Nc2ccc(OCCN3CCCC3)cc2)nc1Nc1cccc(S(=O)(=O)NC(C)(C)C)c1 | 1.71 | 0.69 | 0.57 | -0.28 | 1.28 | 2.52 | 5.09 | 0.66 | 0.43 | 2.51
CCCS(=O)(=O)Nc1ccc(F)c(C(=O)c2c[nH]c3ncc(-c4ccc(Cl)cc4)cc23)c1F [Vemurafenib (PLX4032, RG7204)] | 3.81 | 7.84 | 6.74 | 1.27 | 4.3 | 2.86 | 11.7 | 3.18 | 1.03 | 11.1
O=C(c1ccc(Nc2nccc(-c3cc4ccccc4s3)n2)cc1)N1CCC(N2CCCC2)CC1 [IKK-16 (IKK Inhibitor VII)] | 2.52 | 2.69 | 4.53 | -0.34 | 5.72 | 2.79 | 8.28 | 1.72 | -0.14 | 4.5
CC1=C(C(=O)Nc2ccc3[nH]ncc3c2)C(c2ccc(F)cc2)NC(=O)N1 (stereo not given) | 0.44 | 1.19 | 0.21 | 0.88 | 0.96 | 0.9 | 0.5 | 0.28 | 0.23 | 4.76
O=C(O)c1ccc2c3c1cccc3c(=O)n1c3ccccc3nc21 | 3.12 | 0.97 | 0.69 | 0.32 | 1.4 | 0.71 | 0.62 | 0.91 | 0 | 1.18
COc1ccc(CNC(=O)Nc2ncc([N+](=O)[O-])s2)cc1 | 0.9 | 0.85 | 0.34 | 0.54 | 3.27 | 1.49 | -4.25 | 0.63 | -0.45 | 0.42
C[C@@H](NC(=O)c1ncnc(N)c1Cl)c1ncc(C(=O)Nc2cc(C(F)(F)F)c(Cl)cn2)s1 | 1.26 | 1.15 | 2.82 | -0.27 | 0.84 | 0.73 | -1.6 | 2.52 | 0.56 | 0.43
Cc1c[nH]c(/C=C2\C(=O)Nc3ccccc32)c1CCC(=O)O | 1.48 | 0.9 | 0.02 | 0 | 1.61 | 0.56 | 4.55 | 1.99 | 0.25 | 1.77
CCC(=O)Nc1cccc(Oc2nc(Nc3ccc(N4CCN(C)CC4)cc3OC)ncc2Cl)c1 | 0.36 | 1.2 | 0.23 | -0.06 | -0.01 | 0.7 | -0.79 | 0.98 | 0.38 | 0.14
CO[C@H]1C[C@@H]2CC[C@@H](C)[C@@](O)(O2)C(=O)C(=O)N2CCCC[C@H]2C(=O)O[C@H]([C@H](C)C[C@@H]2CC[C@@H](OC(=O)C(C)(CO)CO)[C@H](OC)C2)CC(=O)[C@H](C)/C=C(\C)[C@@H](O)[C@@H](OC)C(=O)[C@H](C)C[C@H](C)/C=C/C=C/C=C/1C | 1 | 0.76 | 0.53 | 0.18 | 0 | 0.4 | 0.18 | 0.44 | 0.1 | 0.73
Oc1cccc(-c2nc(N3CCOCC3)c3oc4ncccc4c3n2)c1 | 0.96 | 0.09 | 0.03 | 0.75 | 0.17 | 0.64 | 0.74 | 0.11 | 0.21 | 0.11
Nc1ncccc1-c1nc2ccc(-c3ccccc3)nc2n1-c1ccc(C2(N)CCC2)cc1 [Miransertib (ARQ 092) HCl] | 0.37 | 2.32 | 0.6 | -0.45 | 0.59 | 0.09 | 0.14 | 0.09 | 0.08 | 0.78
COc1c(C)c(C(=O)c2ccc(N)c(C(=O)O)c2)n2ccccc12 | 0.21 | 1.05 | 0.42 | -0.23 | 0.24 | 0.79 | -11.6 | 0.46 | 0.21 | 0.12
O=C1NC(=O)/C(=C/c2cccc(C(F)(F)F)c2)S1 | -0.06 | 0.14 | 0.2 | 0.24 | 0.12 | 0.28 | -0.09 | 0.08 | 0.11 | 0.12
C=CCc1ccc(O)c(-c2ccc(O)c(CC=C)c2)c1 [Honokiol] | 0.83 | 1.12 | 0.85 | 0.22 | 0.9 | 1.38 | 1.21 | 0.93 | 0.36 | 1.76
CS(=O)(=O)CCNCc1ccc(-c2ccc3ncnc(Nc4ccc(OCc5cccc(F)c5)c(Cl)c4)c3c2)o1 [Lapatinib] | 3.23 | 7.61 | 1.97 | 0.94 | 1.79 | 2.25 | 3.93 | 1.79 | 1.92 | 6.04
O=C1Nc2ccc(I)cc2/C1=C/c1cc(Br)c(O)c(Br)c1 | 5.94 | 0.5 | 6.08 | 2.56 | 5.73 | 5.54 | 25.1 | 2.41 | 0.7 | 3.09
